Screens as filed in PubChem BioAssay.
Most compounds without a hit are left out; they make up all but 4.2% or so of the library.
NALP1 yeast inh: blocks the NALP1 inflammasome reconstituted in yeast. inhibition, % at 10 µM. S. cerevisiae NALP1/ASC/caspase-1 growth, X-gal OD620, 72 h. AID 2071. 0.61% of 280,000 active; in the data active means inhibition mostly above about 24%, no sharp cut-off; inactive means mostly below about 32%
tim23-1 inh: inhibits growth of tim23-1 mutant yeast; AID 463212; inhibition, % at 20 µM; 1.3% of 330,000 active; S. cerevisiae tim23-1 growth, BacTiter-Glo luminescence, 24 h;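 active means growth inhibition of the mutant yeast at or above 50%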;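 further: temperature-sensitive mutant grown at 25 °C; plate controls were DMSO-treated mutant yeast for no effect and medium wells lacking yeast for full effect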
tim10-1 inh: tim10-1 yeast growth inhibition; 2.2% of 330,000 active; S. cerevisiae tim10-1 ts strain growth, BacTiter-Glo, 24 h; inhibition, % at 20 µM; AID 463190;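 active means inhibition of at least 40%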;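 further: mutant grown at 25 °C; 0% = DMSO wells with yeast and 100% = wells holding no yeast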
NLRP3 yeast inh: blocks the NALP3 inflammasome reconstituted in yeast. Yeast reconstituted NLRP3/ASC/caspase-1, beta-gal luminescence, 24 h. inhibition, % at 10 µM. 0.39% of 330,000 active;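 active means inhibition of 50% or more; inactive means inhibition below 50%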;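 further: plate controls were induced DMSO wells for no effect and uninduced yeast grown without galactose for full effect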
V-ATPase pH: regulators of yeast V-ATPase proton transport; S. cerevisiae, pHLuorin cytosolic pH fluorescence; response, % at 10 µM; 0.37% of 350,000 active; in the data active means response mostly above about 7.3%, no sharp cut-off; inactive means mostly below about 5.4%; further: actives read high
TIM10 inh: TIM10 yeast growth inhibition | AID 463195 | 1.4% of 330,000 active | S. cerevisiae TIM10 strain growth, BacTiter-Glo luminescence, 24 h | inhibition, % at 10 µM;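 active means inhibition of 40% or more at the single tested concentration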;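 further: wild-type TIM10 isogenic control strain grown at permissive 25 °C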
tim10-1 confirm: confirmation of tim10-1 mutant yeast growth inhibitors; S. cerevisiae tim10-1 ts strain growth, BacTiter-Glo, 24 h; AID 463213; 56% of 7,400 active; inhibition, % at 20 µM; shares compounds with tim10-1 inh;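 active means inhibition of yeast growth at or above a set limit in either of two repeat tests at 20 µM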;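 further: tim10-1 mutant grown at permissive 25 °C to find synthetic lethal compounds; 0% = DMSO yeast wells and 100% = medium wells without yeast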
Numbers without * were called inactive; / = no result shown.

SMILES	NALP1 yeast inh	tim23-1 inh	tim10-1 inh	NLRP3 yeast inh	V-ATPase pH	TIM10 inh	tim10-1 confirm
Cc1cc(C)cc(NC(=O)c2cc(S(=O)(=O)NCc3ccco3)ccc2F)c1	-6.5	41.3	46.0*	9.1	-3.5	38.7	40.1*
C=C1CCC[C@]2(C)C[C@H]3OC(=O)C(CNCCN(CC)CC)[C@H]3CC12 (some centres undefined)	9.1	30.4	52.4*	-12.8	0.1	17.9	48.2*
Cc1ccc(S(=O)(=O)c2c(C)cc(C)[nH]c2=O)cc1	11.2	-4.1	-1.7	5.6	2.6	-14.8	/
O=C(Nc1sc2c(c1C(=O)c1ccc(Cl)cc1)CCCC2)c1cccnc1	32.0	31.8	40.8*	7.9	1.1	23.1	28.0
O=C(CCC(=O)c1ccc(F)cc1)NC1CCCN(Cc2ccccc2F)C1 (centres undefined)	16.4	4.3	-2.9	13.2	-0.1	-3.9	/
O=S(=O)(NCc1ccco1)c1ccc2c(c1)Cc1ccccc1-2	/	25.8	45.1*	7.9	-3.1	34.4	34.8*
CC1=CC(C)(C)N(C(=O)c2ccccc2)c2ccccc21	-1.3	24.8	29.0	3.8	-1.3	15.6	/
O=C(N/N=C/C(Cl)=C\c1ccccc1)c1cnccn1	16.0	9.4	3.7	19.0	-3.8	0.0	/
CCc1nc2ccc(C(=O)N3CCN(c4cccc(OC)c4)CC3)cc2nc1CC	24.1	39.3	45.5*	9.8	4.0	23.8	13.4
Cc1ccc(-c2cc(C(=O)Nc3ccccc3C)c3ccccc3n2)o1	7.8	14.2	48.7*	-7.5	-2.7	9.0	25.9
Cn1nc(-c2ccccc2)cc1NC(=O)Nc1ccc(C(C)(C)C)cc1	/	39.5	40.6*	21.2	12.1	25.9	38.7*
O=C(c1cc(-c2cccnc2)nc2ccc(Br)cc12)N1CCN(c2ncccn2)CC1	12.5	44.1	45.5*	9.8	-2.8	27.9	18.4
CCC1=Nc2cc(C(=O)N3CCCCC3)ccc2Sc2ccc(C)cc21	3.8	8.4	7.8	17.5	-1.0	8.1	/
CN1C(=O)C(C)(C)N(C(=O)c2cccc([N+](=O)[O-])c2)c2ccccc21	23.3	28.9	26.2	14.4	-2.2	14.5	/
CCc1cc(C(=O)N2CCN(c3ncc(C(F)(F)F)cc3Cl)CC2)sc1C	-6.7	26.4	41.7*	12.7	1.6	4.6	35.4*
CSCCC(NS(=O)(=O)c1ccccc1F)C(=O)NCc1ccncc1 (centres undefined)	/	-9.4	8.4	23.1	-5.0	10.8	/
NS(=O)(=O)c1cccc(C(=O)OCC(=O)NC2CCCc3ccccc32)c1 (centres undefined)	/	6.3	-1.0	24.6	-1.0	7.1	/
CCn1c(-c2cc(-c3ccccc3OC)nc3ccccc23)n[nH]c1=S	5.6	21.1	12.9	5.3	-0.6	23.6	/
O=C(N/N=C/c1cn(-c2ccccc2)nc1-c1cccs1)c1ccncc1	18.8	36.6	26.9	29.4	3.5	30.2	/
N#CCCN(C(=O)CN1CCN(S(=O)(=O)c2ccc(Cl)s2)CC1)c1ccc(F)cc1	/	-2.5	-0.4	18.1	-0.3	2.8	/
CCOC(=O)/C(C#N)=C1\SS/C(=C(/C#N)C(=O)OCC)S1	79.5*	21.2	41.0*	16.7	/	12.6	35.7*
CC(C)C1OC(c2cccc(NC(=O)c3cccs3)c2)OCC1(C)C (centres undefined)	-2.4	22.6	44.1*	-5.9	4.0	39.3	32.5*
CCCN1CCN(C(=O)C2CCN(S(=O)(=O)c3c(C)noc3/C=C/c3ccc(C)cc3)CC2)CC1	2.9	30.4	54.0*	17.9	3.9	12.4	28.2*
Cc1cc(-c2ccc(C)c(S(=O)(=O)NCc3cccc(Br)c3)c2)on1	16.7	31.2	40.9*	12.9	3.3	-4.8	-2.1
CC(NC(=O)C(=O)NCCN1CCN(C(=O)c2ccc([N+](=O)[O-])cc2)CC1)c1ccccc1 (centres undefined)	26.9	-6.9	2.4	11.2	9.5	-5.8	/
SMILES	NALP1 yeast inh	tim23-1 inh	tim10-1 inh	NLRP3 yeast inh	V-ATPase pH	TIM10 inh	tim10-1 confirm
CC1=NN(c2nc(-c3ccc(Cl)cc3)cs2)C(=O)C1	12.5	16.4	62.9*	10.4	1.1	5.0	29.4*
CC(C)c1nc2cc(C(=O)N3CCNC(=O)C3c3cccc(F)c3)ccc2o1 (centres undefined)	19.0	5.8	1.5	-14.4	0.5	-0.1	/
O=C(/C=C/C=C/c1ccccc1)CC1(O)C(=O)N(CCc2ccccc2)c2ccccc21 (centres undefined)	19.8	41.4	45.0*	0.9	4.1	27.4	52.5*
COc1cccc(NC(=O)N2CCN(c3cccc(C)c3)C(C)C2)c1 (centres undefined)	-6.6	9.9	28.3	13.3	2.8	9.2	/
N#Cc1nc(-c2cccs2)oc1NCCN1CCOCC1	1.0	-2.2	9.6	8.5	-4.8	-3.2	/
CCOc1ccccc1N1CCN(Cc2cccc(OC)c2O)CC1	10.0	27.5	15.8	-2.3	0.8	-1.3	/
O=C(OCc1nnc(-c2ccccc2)o1)c1ccco1	-3.8	-11.3	40.8*	7.3	6.5	14.9	12.4
CCCOc1cccc(-c2cc(C(=O)NNC(=S)NCC)c3ccccc3n2)c1	0.4	24.0	54.3*	6.3	0.4	32.8	50.5*
O=C(Nc1ccc(-c2ccc([N+](=O)[O-])cc2)cc1)c1ccccc1F	-2.3	-3.4	-22.7	-1.4	-1.7	0.8	/
COc1ccc(-c2cc(C(F)(F)F)nc(N3CCN(Cc4ccccc4)CC3)n2)cc1OC	7.0	22.5	45.7*	6.1	-4.0	20.5	23.1
O=C(NCc1cccnc1)c1ccc(Cl)c(S(=O)(=O)Nc2ccccc2C(=O)NCc2cccnc2)c1	-2.6	-2.8	21.3	10.6	-0.9	-18.4	/
Cc1nn(-c2ccc(Cl)cc2)c2[nH]c(CCl)cc(=O)c12	11.7	47.0	62.5*	19.3	2.6	31.2	31.8*
Cc1cc(NCCCn2ccnc2)n2ncc(-c3ccc(Cl)cc3)c2n1	-0.6	35.5	40.9*	20.8	2.0	25.1	21.0
CCOC(=O)C1ON2CCCCC2C1(O)C(F)(F)F (centres undefined)	2.5	0.8	3.2	6.0	-0.2	-8.3	/
CCCOc1ccc(C(=O)NNC(=S)NC(=O)c2cc(-c3ccc(Cl)cc3)nc3ccccc23)cc1	4.5	22.3	46.3*	39.3	-1.3	20.3	35.9*
Cc1ccc(N2C(=O)CC(NNC(=O)Cc3ccc(F)cc3)C2=O)cc1Cl (centres undefined)	/	-6.8	-5.1	10.8	3.3	-11.7	/
COc1ccccc1CNC(=S)Nc1ccc(S(N)(=O)=O)cc1	-2.7	-1.1	11.3	9.2	3.6	2.6	/
CC(Cc1cccs1)NC(=O)Nc1ccc(Cl)cc1 (centres undefined)	-27.9	24.5	35.9	27.1	-3.3	13.2	/
CCOc1ccccc1N1CCN(C(=O)Nc2cccc(Cl)c2)CC1	13.3	14.3	44.5*	20.6	4.2	21.4	14.0
CC1CCCC2(C1)NC(=S)c1c(sc3c1CCCC3)N2 (centres undefined)	-3.2	31.3	42.5*	23.2	-0.3	12.4	23.1
COc1ccc(C(=S)N2CCCCCC2)cc1	11.2	4.1	40.2*	5.5	0.1	-4.4	11.1
